From PubChem BioAssay AID1159580 (chemical genetic matrix, 2015)
In all, about 5,500 compounds went through this assay and about 2,000 (36%) were called active. Not shown: some 18% with an inconclusive outcome. Cut-off read from the data, not from the text of the source: active = normalized growth mostly below about 0.91 (no sharp cut-off); inconclusive = no clear call, values can overlap the other calls; inactive = mostly above about 0.92. The list shows a part of the results.

Test: chemical genetic growth profiling, strain panel (AID 1159580);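 note: tested at 20 µM; growth read once vehicle control cultures reached saturation at 30 °C; 1 = growth at the plate median or of vehicle wells; lower values mean less growth of the strain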
Details: growth OD
[1] = S. cerevisiae deletion strains, locus YAL013W, strain DEP1, hits give low values
[2] = S. cerevisiae deletion strains, locus YBR229C, strain ROT2, hits give low values
[3] = S. cerevisiae deletion strains, locus YDL101C, strain DUN1, hits give low values
[4] = S. cerevisiae deletion strains, locus YDL134C, strain PPH21, hits give low values
[5] = S. cerevisiae deletion strains, locus YDR150W, strain NUM1, hits give low values
[6] = S. cerevisiae deletion strains, locus YEL061C, strain CIN8, hits give low values
[7] = S. cerevisiae deletion strains, locus YGR078C, strain PAC10, hits give low values
[8] = S. cerevisiae deletion strains, locus YHR030C, strain SLT2, hits give low values
[9] = S. cerevisiae deletion strains, locus YHR087W, strain rtc3, hits give low values
[10] = S. cerevisiae deletion strains, locus YJL187C, strain SWE1, hits give low values
[11] = S. cerevisiae deletion strains, locus YJR043C, strain POL32, hits give low values
[12] = S. cerevisiae deletion strains, locus YJR075W, strain HOC1, hits give low values
[13] = S. cerevisiae deletion strains, locus YKL190W, strain CNB1, hits give low values
[14] = S. cerevisiae deletion strains, locus YLR039C, strain RIC1, hits give low values
[15] = S. cerevisiae deletion strains, locus YLR058C, strain SHM2 (second series), hits give low values
[16] = S. cerevisiae deletion strains, locus YLR085C, strain ARP6, hits give low values
[17] = S. cerevisiae deletion strains, locus YLR262C, strain YPT6, hits give low values
[18] = S. cerevisiae deletion strains, locus YML094W, strain GIM5, hits give low values
[19] = S. cerevisiae deletion strains, locus YMR219W, strain ESC1, hits give low values
[20] = S. cerevisiae deletion strains, locus YMR263W, strain SAP30, hits give low values
[21] = S. cerevisiae deletion strains, locus YNL153C, strain GIM3, hits give low values
[22] = S. cerevisiae deletion strains, locus YNL298W, strain CLA4 (second series), hits give low values
[23] = S. cerevisiae deletion strains, locus YNL322C, strain KRE1, hits give low values
[24] = S. cerevisiae deletion strains, locus YNR030W, strain Alg12, hits give low values
[25] = S. cerevisiae deletion strains, locus YPL055C, strain LGE1, hits give low values
[26] = S. cerevisiae deletion strains, locus YPL241C, strain CIN2, hits give low values
[27] = S. cerevisiae deletion strains, locus YPR135W, strain CTF4, hits give low values
[28] = S. cerevisiae strains, strain wild type, hits give low values

Measured: normalized growth

COC(=O)c1ccc(-c2ccccc2F)cc1
active: [8] 0.681 | [13] 0.857 | [16] 0.696 | [28] 0.901
inactive: [1] 0.984 | [2] 0.982 | [3] 0.987 | [4] 0.974 | [5] 0.971 | [6] 0.927 | [7] 0.962 | [9] 0.968 | [10] 0.961 | [11] 0.94 | [12] 0.893 | [14] 0.796 | [15] 0.99 | [17] 0.929 | [18] 0.958 | [19] 0.991 | [20] 0.971 | [21] 0.968 | [22] 0.897 | [23] 0.999 | [24] 0.957 | [25] 0.917 | [26] 0.89 | [27] 0.786

COC(=O)c1ccc(C(=O)OC)nc1
inactive: [1] 1 | [2] 0.994 | [3] 0.977 | [5] 0.976 | [6] 0.999 | [7] 0.997 | [8] 0.982 | [9] 0.995 | [11] 1 | [12] 0.993 | [14] 0.973 | [15] 1 | [16] 1.01 | [17] 0.984 | [18] 0.942 | [19] 0.998 | [20] 1.02 | S. cerevisiae deletion strains, locus YNL128W, strain TEP1, hits give low values 0.987 | [21] 1 | [22] 1 | [23] 0.992 | [24] 0.998 | [25] 0.991 | [26] 0.949 | [27] 0.967 | [28] 0.989

CC/C(=N/Oc1ccc(C(F)(F)F)cn1)c1ccc(-c2ccccc2F)cc1
inactive: [1] 1.01 | [2] 1.01 | [3] 0.995 | [5] 0.981 | [6] 0.992 | [7] 1.01 | [8] 1.12 | [9] 1.02 | [10] 0.999 | [11] 0.987 | [12] 0.991 | [14] 1.03 | [15] 0.999 | [16] 1.04 | [17] 1.03 | [18] 1.01 | [19] 1 | [20] 0.996 | [21] 1 | [22] 1.05 | [23] 0.986 | [24] 1.02 | S. cerevisiae deletion strains, locus YOL006C, strain TOP1, hits give low values 1.06 | [25] 0.984 | [26] 1.01 | [27] 1.05 | [28] 1.02

CN(C)c1ccc(/C=N\NC(=O)CCc2ccc(O)cc2)c(Cl)c1
inactive: [1] 1.01 | [2] 0.998 | [3] 1.05 | [4] 1.01 | [5] 1.01 | [6] 0.974 | [7] 1.02 | [8] 0.992 | [9] 0.995 | [11] 1.01 | [12] 1.01 | [13] 1.01 | [14] 0.951 | [15] 1.01 | [16] 0.999 | [17] 0.946 | [18] 0.974 | [19] 1.01 | [20] 1.02 | S. cerevisiae deletion strains, locus YMR307W, strain GAS1, hits give low values 0.97 | [21] 1 | [22] 0.999 | [23] 1.01 | [24] 1.01 | [25] 0.985 | [26] 0.967 | [27] 1.01
